In ChEMBL document CHEMBL4513152, “CO-ADD screening of Yantai University (China) compounds”:
Measured potencies and affinities stand elsewhere.

Experiments:
Staphylococcus aureus = conditions: Concentration 32 ug.mL-1; ASSAY_TEST Inhibition of Bacterial Growth; detection method Absorption (OD600); MEDIA CAMHB; plate type 384well; NBS; CORNING #3640; time 18 hr
Escherichia coli = conditions: Concentration 32 ug.mL-1; ASSAY_TEST Inhibition of Bacterial Growth; detection method Absorption (OD600); MEDIA CAMHB; plate type 384well; NBS; CORNING #3640; time 18 hr

| SMILES | Inhibition (Staphylococcus aureus) | Inhibition (Escherichia coli) |
| --- | --- | --- |
| CC(=O)O[C@H]1C[C@@]2(C)C(C[C@@H](O)C3[C@@]4(C)CC[C@@H](O)[C@@H](C)C4CC[C@@]32C)/C1=C(\CCC=C(C)C)C(=O)On1nnc2ccccc21 (stereo partly drawn) | 73.87% | -6.08% |
| CC(=O)O[C@H]1C[C@@]2(C)C(C[C@@H](O)C3[C@@]4(C)CC[C@@H](OC(=O)c5ccccc5C(=O)Oc5ccc(CCO[N+](=O)[O-])cc5)[C@@H](C)C4CC[C@@]32C)/C1=C(\CCC=C(C)C)C(=O)OCc1ccccc1 (stereo partly drawn) | -1.26% | -6.53% |
| CC(=O)O[C@H]1C[C@@]2(C)C(C[C@@H](O)C3[C@@]4(C)CC[C@@H](OC(=O)c5ccccc5C(=O)OCCc5ccc(OCCO[N+](=O)[O-])cc5)[C@@H](C)C4CC[C@@]32C)/C1=C(\CCC=C(C)C)C(=O)OCc1ccccc1 (stereo partly drawn) | 8.23% | 0.28% |
| CC(=O)O[C@H]1C[C@@]2(C)C(C[C@@H](O)C3[C@@]4(C)CC[C@@H](O)[C@@H](C)C4CC[C@@]32C)/C1=C(\CCC=C(C)C)C(=O)Oc1ccc(CCO[N+](=O)[O-])cc1 (stereo partly drawn) | 23.19% | -3.14% |
| CC(=O)O[C@H]1C[C@@]2(C)C(C[C@@H](O)C3[C@@]4(C)CC[C@@H](OC(=O)C(N)CC(C)C)[C@@H](C)C4CC[C@@]32C)/C1=C(\CCC=C(C)C)C(=O)OCc1ccccc1 (stereo partly drawn) | -0.87% | -4.43% |
| CC(=O)O[C@H]1C[C@@]2(C)C(C[C@@H](O)C3[C@@]4(C)CC[C@@H](OC(=O)CCCCO[N+](=O)[O-])[C@@H](C)C4CC[C@@]32C)/C1=C(\CCC=C(C)C)C(=O)OCc1ccccc1 (stereo partly drawn) | 9.5% | -4.08% |
| CC(=O)O[C@H]1C[C@@]2(C)C(C[C@@H](O)C3[C@@]4(C)CC[C@@H](OC(=O)CCC(=O)Oc5ccc(CCO[N+](=O)[O-])cc5)[C@@H](C)C4CC[C@@]32C)/C1=C(\CCC=C(C)C)C(=O)OCc1ccccc1 (stereo partly drawn) | -9.31% | -12.6% |
| CC(=O)O[C@H]1C[C@@]2(C)C(C[C@@H](O)C3[C@@]4(C)CC[C@@H](OC(=O)c5ccccc5C(=O)Nc5ccc(N)cc5)[C@@H](C)C4CC[C@@]32C)/C1=C(\CCC=C(C)C)C(=O)OCc1ccccc1 (stereo partly drawn) | 7.06% | 1.09% |
| CC(=O)O[C@H]1C[C@@]2(C)C(C[C@@H](O)C3[C@@]4(C)CC[C@@H](OC(=O)CCC(=O)OCCc5ccc(OCCO[N+](=O)[O-])cc5)[C@@H](C)C4CC[C@@]32C)/C1=C(\CCC=C(C)C)C(=O)OCc1ccccc1 (stereo partly drawn) | -0.26% | -8.83% |
| CC(=O)O[C@H]1C[C@@]2(C)C(C[C@@H](O)C3[C@@]4(C)CC[C@@H](OC(=O)C(N)C(C)C)[C@@H](C)C4CC[C@@]32C)/C1=C(\CCC=C(C)C)C(=O)OCc1ccccc1 (stereo partly drawn) | -9.9% | -10.45% |
| CC(=O)O[C@H]1C[C@@]2(C)C(C[C@@H](O)C3[C@@]4(C)CC[C@@H](OC(=O)CCCCCO[N+](=O)[O-])[C@@H](C)C4CC[C@@]32C)/C1=C(\CCC=C(C)C)C(=O)OCc1ccccc1 (stereo partly drawn) | 6.22% | -6.82% |
| CC(=O)O[C@H]1C[C@@]2(C)C(C[C@@H](O)C3[C@@]4(C)CC[C@@H](OC(=O)c5ccccc5C(=O)Nc5cccc(N)c5)[C@@H](C)C4CC[C@@]32C)/C1=C(\CCC=C(C)C)C(=O)OCc1ccccc1 (stereo partly drawn) | 1.65% | -0.14% |
| CC(=O)O[C@H]1C[C@@]2(C)C(CC(=O)C3[C@@]4(C)CC[C@@H](OC(=O)CCCCCO[N+](=O)[O-])[C@@H](C)C4CC[C@@]32C)/C1=C(\CCC=C(C)C)C(=O)OCc1ccccc1 (stereo partly drawn) | 5.71% | -2.8% |
| CC(=O)O[C@H]1C[C@@]2(C)C(CC(=O)C3[C@@]4(C)CCC(=O)[C@@H](C)C4CC[C@@]32C)/C1=C(\CCC=C(C)C)C(=O)OCc1ccccc1 (stereo partly drawn) | 29.92% | -4.11% |
| CC(=O)O[C@H]1C[C@@]2(C)C(C[C@@H](O)C3[C@@]4(C)CC[C@@H](OC(=O)C(C)N)[C@@H](C)C4CC[C@@]32C)/C1=C(\CCC=C(C)C)C(=O)OCc1ccccc1 (stereo partly drawn) | 32.79% | -12.12% |
| CC(=O)O[C@H]1C[C@@]2(C)C(C[C@@H](O)C3[C@@]4(C)CC[C@@H](O)[C@@H](C)C4CC[C@@]32C)/C1=C(\CCC=C(C)C)C(=O)OCc1ccccc1 (stereo partly drawn) | 36.65% | -11.95% |
| CC(=O)O[C@H]1C[C@@]2(C)C(CC(=O)C3[C@@]4(C)CC[C@@H](OC(=O)CCCCO[N+](=O)[O-])[C@@H](C)C4CC[C@@]32C)/C1=C(\CCC=C(C)C)C(=O)OCc1ccccc1 (stereo partly drawn) | 9.81% | -0.69% |
| CC(=O)O[C@H]1C[C@@]2(C)C(C[C@@H](O)C3[C@@]4(C)CC[C@@H](OC(=O)CO[N+](=O)[O-])[C@@H](C)C4CC[C@@]32C)/C1=C(\CCC=C(C)C)C(=O)OCc1ccccc1 (stereo partly drawn) | 5.41% | 4.14% |
| CC(=O)O[C@H]1C[C@@]2(C)C(C[C@@H](O)C3[C@@]4(C)CC[C@@H](OC(=O)CCC(=O)O)[C@@H](C)C4CC[C@@]32C)/C1=C(\CCC=C(C)C)C(=O)OCc1ccccc1 (stereo partly drawn) | 44.88% | 10.14% |
